# Assay results published in PubChem BioAssay AID504361 (National Center for Advancing Translational Sciences (NCATS), 2011).
# Records with an inconclusive call do not appear. Activity calls are given as the source filed them. Calls follow the shape of the dose curve; as a rule, active = well fitted curve in the direction sought with a large enough effect; inconclusive = small, poorly fitted or top-dose-only effect, or effect the other way, or another doubt; inactive = no such curve, though single readings can be large or run the other way.
# Test: qHTS Assay for Identifying a Potential Treatment of Ataxia-Telangiectasia: Secondary assay (no NCS) SAR for Probe
# From the text: NIH Chemical Genomics Center [NCGC] NIH Molecular Libraries Probe Centers Network [MLPCN] MLPCN Grant: MH089030-01 Assay Submitter (PI): Wei Zheng and Yosef Shiloh Ataxia-telangiectasia (A-T) is a devastating and progressive disease for which, there is no cure. Although A-T is a multisystem disease, it is stereotyped characterized by its neurological symptoms such as truncal ataxia, due to cerebellar cortical degeneration of the Purkinje and granule cells. Other symptoms of A-T are telangiectasias (dilated blood vessels), primary immunodeficiency, marked sensitivity to ionizing radiation (IR), chromosomal instability and predisposition to cancer. The underlying genetic cause of A-T is null mutations in the ATM (A-T mutated) gene. ATM is a nuclear serine/threonine kinase that functions as a master regulator of the cellular responses to double strand breaks (DSBs) in the DNA. Upon activation by DSBs, ATM phosphorylates a plethora of downstream targets, including KAP-1 on Ser82452. […] To screen for small molecules that will compensate for the loss of ATM in cells derived from A-T patients, we monitored KAP-1 phosphorylation as a readout for ATM-like activity using an AlphaLISA assay. […]
# qHTS Assay Protocol: Step,Parameter,Value,Description 1. […] Readout, EnVision, EnVision plate reader. […] EnVision protocol for 1536-well AlphaScreen read (30ms excitation, 100ms read), about 10 min/plate.
smiles,measurement,value
CC(=O)c1c(O)c(C)c(O)c(Cc2c(O)c3c(c(C(=O)/C=C/c4ccccc4)c2O)OC(C)(C)C=C3)c1O,outcome,inactive
